VDR inhibitor = inhibitors of human vitamin D receptor. AID 504847. Potency, µM, for inactives: max response, negative = inhibition, hits mostly inhibitors. actives 0.93% (n = 400,000). P11473. VDR-SRC2-3 peptide fluorescence polarization, 2 h; also: % is scaled to controls: 0 for no effect and ±100 for the full control effect
Target sequence (P11473 whole entry, looked up): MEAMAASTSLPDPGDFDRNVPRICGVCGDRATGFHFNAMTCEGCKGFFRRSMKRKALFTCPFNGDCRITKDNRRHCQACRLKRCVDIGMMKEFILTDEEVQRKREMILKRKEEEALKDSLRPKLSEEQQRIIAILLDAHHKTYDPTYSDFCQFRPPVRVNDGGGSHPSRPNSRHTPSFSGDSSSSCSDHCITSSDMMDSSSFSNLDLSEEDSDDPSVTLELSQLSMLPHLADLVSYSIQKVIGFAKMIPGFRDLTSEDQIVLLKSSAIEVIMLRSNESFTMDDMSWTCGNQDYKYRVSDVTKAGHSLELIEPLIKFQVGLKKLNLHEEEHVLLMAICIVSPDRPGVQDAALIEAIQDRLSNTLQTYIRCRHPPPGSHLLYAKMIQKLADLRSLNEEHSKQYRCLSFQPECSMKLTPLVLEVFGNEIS
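Reagent solutions, kept cold and dark, are dispensed first; compounds are then pinned in at 23 nl, plates briefly spun, and incubated 2 h at ambient temperature. Inhibition of VDR–SRC2-3 peptide binding is read by fluorescence polarization.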
Sfp PPTase inh = blocks B. subtilis Sfp PPTase activity. Biochemical Sfp PPTase activity, qHTS. Potency, µM, for the others: largest response in the series, negative = inhibition, usual class: inhibitors. actives 3.5% (n = 310,000). AID 1490;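 also: the enzyme is Sfp with the accession as filed and its product quenches rhodamine fluorescence; 0% = enzyme reaction without inhibitor and -100% = no enzyme wells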
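Sfp 15 nM + cpd, 15 min RT; start w/ rhodamine-CoA 5 uM, BHQ-2-YbbR 12.5 uM (final); 50 mM Hepes pH 7.6, 10 mM MgCl2, 0.01% NP-40, 0.01% BSA; read 525/598 nm at 0 and 30 min.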
Glioma ERSR ind = ER stress response induction in glioma. actives 0.02% (n = 420,000). U87-MG GRP78 promoter luciferase reporter, 16 h. AID 602332. Potency, µM, inactives show at the top dose activation, actives largely listed as activators; also: series mostly up to about 76 µM; % of control where 0% means no effect; nearly all actives have a fitted effect of over 35% in size
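Stably transfected U87-MG human glioma cells carrying a GRP78-based luminescent sensor were seeded at 1000 cells/well, pin-dosed with compounds and incubated 16 h. Luciferase reagent was then added, and end-point luminescence was read after 10 min at room temperature.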
G9a inh = G9a (human) methyltransferase inhibition | G9a H3K9 monomethylation, AlphaScreen, 2 h | Potency, µM (series often up to 102 µM), for inactives: at the top dose activity, negative = inhibition, most hits filed as inhibitors | actives 8.8% (n = 350,000) | AID 504332; also: % is scaled to controls: 0 for no effect and ±100 for the full control effect; nearly all actives have a fitted effect of over 75% in size
Target sequence (Q96KQ7 913-1193 limits assumed): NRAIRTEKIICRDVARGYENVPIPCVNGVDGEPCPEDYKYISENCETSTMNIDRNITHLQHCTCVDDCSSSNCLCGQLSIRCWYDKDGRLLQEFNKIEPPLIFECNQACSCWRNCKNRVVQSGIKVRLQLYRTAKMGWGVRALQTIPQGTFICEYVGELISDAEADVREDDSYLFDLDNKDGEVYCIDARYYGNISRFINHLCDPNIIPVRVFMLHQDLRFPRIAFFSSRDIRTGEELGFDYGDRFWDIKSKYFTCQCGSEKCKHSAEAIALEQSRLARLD
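Quantitative HTS format: methyltransferase activity on a biotin-tagged H3K9 peptide is measured by AlphaScreen, using a rabbit anti-monomethyl-H3K9 antibody with streptavidin donor and anti-IgG acceptor beads. Final levels are 20 nM enzyme, 500 nM peptide, 20 uM SAM; 2 h RT.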
ALOX12 inh = blocks human arachidonate 12S-lipoxygenase; AID 1671190; actives 1.1% (n = 580,000); purified 12hLO, xylenol orange hydroperoxide absorbance; Potency, µM (top dose mostly 108 µM), for inactives: at the highest dose activity change, negative = inhibition, actives largely listed as inhibitors; also: % is scaled to controls: 0 for no effect and ±100 for the full control effect
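Purified human 12hLO (150 nM final) in 25 mM Hepes, 0.01% Triton X-100, pH 7.0 was preincubated 15 min at room temperature with compound. Then 40 uM arachidonic acid was added, 30 min. Hydroperoxide was read by Fe-XO absorbance ratio 573/405 nm.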
Starred values were filed as active, the others as inactive; ? = inconclusive; . = no result shown; [ ] = another dose, or the depositor's remark. This excerpt belongs to a sample that is enriched for hits. Calls follow the shape of the dose curve; as a rule, active = well fitted curve in the direction sought with a large enough effect; inconclusive = small, poorly fitted or top-dose-only effect, or another doubt; inactive = no such curve, though single readings can be large; an effect the other way counts as inactive or inconclusive. Potency is read from the fitted curve at half-maximal effect.

SMILES	VDR inhibitor	Sfp PPTase inh	Glioma ERSR ind	G9a inh	ALOX12 inh
COC(=O)c1ccc(NC(=O)CN2CCN(S(=O)(=O)c3cc(Cl)ccc3OC)CC2)cc1	1.2%	0.6%	-1.6%	35.5µM*	-4.6%
COc1ccc(N(Cc2cccs2)C(=O)c2ccc(OCC(C)C)cc2)cc1	5.4%	.	-1.5%	25.5%[59 µM]	-29.2%
Cc1ccccc1CNC(=O)Nc1cccs1	5.0%	20µM*	4.4%	7.08µM*	?
CC(O)CNc1nc2sc3c(c2c(=O)n1CCc1ccccc1)CCCCC3 (centres undefined)	-17.4%	-23.3%	3.1%	50.1µM*	-29.2%
Cc1occc1C(=O)Nc1ccccc1Oc1ccccc1	.	.	.	.	17.8%
COc1cc(C2C(C#N)=C(N)Oc3n[nH]c(-c4ccccc4)c32)cc(OC)c1OC (centres undefined)	.	.	.	.	-10.4%
O=C(c1ccc2ccccc2c1)N1CCN(c2ccc(O)cc2)CC1	-4.2%	?	0.5%	31.6µM*	?
Cc1nn(C)cc1C1C(C#N)=C(N)N(c2cccnc2)C2=C1C(=O)CCC2 (centres undefined)	-18.3%	-4.7%	-4.9%	3.8%[59 µM]	9.1%
O=C(CCc1ccccc1)N1CCC(O)(c2csc(CN3CCc4ccccc4C3)n2)CC1	.	.	.	.	-7.0%
CC(C)CN1CCN(CCO)CC1	.	.	.	.	-20.2%
CCc1ccc(C2NC(=S)NC3=C2C(=O)N(c2ccccc2OC)C(c2ccc(CC)cc2)N3)cc1 (centres undefined)	7.8%	-11.7%	-1.4%	-43.5%[59 µM]	-1.8%
Cc1ccccc1[S+](=O)([O-])N1CCC2(CC1)OCCN(Cc1ccccc1)C2=O	.	.	.	.	-5.6%[176 µM]
CN1CCN(C(=O)CCN2C(=O)/C(=C/c3cccc(Br)c3)SC2=S)CC1	-19.2%	-3.2%	-9.9%	25.1µM*	?
CCOC(=O)c1cnc2ccc(Cl)cc2c1Nc1ccc(N2CCOCC2)cc1	-19.5%	.	-1.5%	7.08µM*	-23.7%
CCOC(=O)C(C)N1C(=O)S/C(=C/c2cc(C)n(-c3ccncc3)c2C)C1=O (centres undefined)	-2.8%	6.9%	2.8%	50.1µM*	-12.1%
CCCCN(C(=O)c1cc(Cl)nc2ccccc12)c1c(N)n(CCC)c(=O)[nH]c1=O	.	.	0.6%	.	11.0%
CCc1ccc(/C(C)=N/NC(=O)c2ccccc2C)s1	.	.	.	.	-11.5%
CC1(C)C2CC=C(/C=N/NC(=S)Nc3ccc(SC(F)F)cc3)C1C2 (centres undefined)	.	.	.	.	31.6µM*
COc1ccccc1CNC(=O)CSC(=S)N1CCCC1	-29.5%	.	-0.2%	11.2µM*	4.3%
Nc1c(C(=O)N/N=C/c2cccnc2)oc2nc(-c3ccccc3)cc(-c3ccco3)c12	0.7%	-23.8%	-1.1%	?	?
Cc1ccc(C=C2C(=O)c3ccccc3C2=O)o1	-5.1%	-10.3%	-0.7%	25.1µM*	-4.3%
CS(=O)(=O)n1nc(-c2ccc(Cl)cc2)nc1N	1.6%	4.4%	3.1%	.	37.9%
COc1cccc(CNC(=O)Cn2c(-c3ccc(F)cc3)nc(C)c(CCO)c2=O)c1	.	.	.	.	35.6%
CCOC(=O)c1coc(CNC(=O)c2c(C)oc3c2CCCC3)c1	-12.7%	-1.4%	-1.4%	56.2µM*	-2.5%
CCOC(=O)c1sc(N)c(C(N)=O)c1C	-6.0%	31.6µM*	-7.0%	39.8µM*	?
SMILES	VDR inhibitor	Sfp PPTase inh	Glioma ERSR ind	G9a inh	ALOX12 inh
CCN(CC(=O)Nc1cccc(C(C)=O)c1)S(=O)(=O)c1ccc(OC)cc1	4.2%	15.2%	1.2%	-11.8%[59 µM]	17.6%
CC(=O)c1ccc(C#CC(C)(C)O)s1	36.5%	3.3%	0.0%	12.6µM*	-9.2%
CN1CCN(c2ccc(Cl)cc2NC(=O)CN2C(=O)NC(C)(c3ccccc3)C2=O)CC1 (centres undefined)	-9.7%	.	0.7%	44.7µM*	1.4%
Nc1ccc(N2CCCCC2)c(S(=O)(=O)Nc2ccc(Cl)cc2)c1	-19.7%	11.1%	8.2%	?	-21.6%
O=C(CCN1CCN(C(=O)c2ccco2)CC1)Nc1ccc(F)cc1	-2.3%	14.9%	-2.5%	-5.8%[12.7 µM]	-2.2%
Cc1ccc(OCC(=O)N(C)CC(=O)Nc2c(Cl)cccc2Cl)cc1C	.	.	.	.	1.8%
COc1ccc(/C=C(/CC(=O)O)c2nc3ccccc3s2)cc1	.	.	.	.	2.24µM*
CCN1CCN(C(=S)Nc2ccc(Cl)cc2)CC1	3.7%	9.4%	1.2%	-35.5%	0.0%
CC(=O)Nc1ccc(N/C=C/C(=O)C(C)(C)C)cc1	-0.4%	9.3%	1.0%	?	-16.6%
CCOC(=O)c1cnc2ccc(C)cc2c1Nc1ccc(N2CCOCC2)cc1	2.3%	-18.6%	-15.7%	39.8µM*	?
CN1C(=O)Cc2cc(S(=O)(=O)N3CCOCC3)ccc21	2.2%	3.7%	-2.8%	39.8µM*	0.0%
CCOc1ccccc1NC(=O)c1c(NCc2sccc2C)sc2c1CCCCC2	8.8%	.	4.7%	10µM*	?
O=Cc1cc2ccccc2nc1Sc1ccc(Cl)cc1	.	.	.	.	-9.7%
c1ccc(OCc2nn3c(-c4ccco4)nnc3s2)cc1	0.0%	?	-3.3%	50.1µM*	-3.7%
COc1ccc(CCn2c(C)cc(C(=O)COC(=O)c3cnccn3)c2C)cc1	1.9%	-7.2%	-1.7%	?	?
O=c1c(CCc2ccccc2)nc2cnc(N3CCOCC3)nc2n1Cc1cccs1	13.2%	11.8%	-5.1%	7.1%[0.501 µM]	?
O=C(NCCCCCNC(=O)c1ccccn1)c1ccccn1	-10.8%	9.5%	-4.7%	18.9%	1.1%
CC(Oc1cccc2ccccc12)C(=O)NC1(C#N)CCCCC1 (centres undefined)	.	.	.	.	-27.8%
Cc1cc(C)nc(SCC(=O)NNC(=O)c2ccccc2C)n1	14.7%	13.2%	1.6%	-39.6%	0.0%
CCC(C)Sc1nc2c([nH]c3ccccc32)c(=O)n1C (centres undefined)	10.0%	5.0%	-2.1%	0.7%	7.4%[57.4 µM]
CNC(=O)[C@@H](c1ccccc1F)N1CCC[C@H]1C(=O)NC1CC1	.	.	.	.	25.1µM*
O=C(CSc1nc(C2CC2)n(-c2ccccc2)n1)Nc1ccccc1	.	.	.	.	-28.9%
COc1ccc(S(=O)(=O)NCC(c2ccc(N(C)C)cc2)N2CCc3ccccc32)cc1 (centres undefined)	13.3%	.	-1.4%	12.6µM*	-43.6%
O=C(c1cccs1)n1cc(C(=S)N2CCOCC2)c2ccccc21	-1.9%	14.7%	1.2%	28.2µM*	?
Cn1c(CN2CCOC[C@H]2c2ncc(-c3ccc(Cl)cc3)[nH]2)nc2ccccc21	.	.	.	.	35.5µM*
SMILES	VDR inhibitor	Sfp PPTase inh	Glioma ERSR ind	G9a inh	ALOX12 inh
COc1cc(O)c(C(=O)/C=C/c2ccccc2)c(O)c1	.	6.0%	-4.0%	.	.
Cn1c(N/N=C/c2c[nH]c3ccccc23)nc2ccccc21	-11.6%	-24.8%	-3.5%	?	44.7µM*
O=C1NC(=NC2CCCCC2)C2(CCN(Cc3cccnc3)C2)N1c1cc(F)cc(F)c1 (centres undefined)	.	.	.	.	-0.7%[6.33 µM]
CCCc1noc(-c2cc(S(=O)(=O)NCCc3ccccc3)ccc2OC)n1	.	.	.	.	6.0%
COc1cccc(-c2cc(C(=O)Nc3ccc([N+](=O)[O-])cn3)c3ccccc3n2)c1	-10.0%	-5.1%	-4.0%	7.94µM*	-17.8%
CSc1ccc(Cl)c(C(=O)NCCC2=CCCCC2)c1	.	.	.	.	-3.3%
Cc1cccc(OCc2nnc(SCCC(=O)O)n2-c2ccccc2)c1	-5.0%	50.1µM*	0.6%	-46.7%[0.501 µM]	0.0%

Assay outcomes deposited in PubChem by National Center for Advancing Translational Sciences (NCATS).
